# Reference: PubChem BioAssay (NCI)
# The panel holds about 83,000 compounds, 20% with a hit somewhere; the sample as a whole holds those more often.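 A percent growth of 40 corresponds to 60% growth inhibition; 0 means no net growth; -100 means all cells died. Active threshold: below 10.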 A number with no mark means an inactive call. Calls of active or inactive are those of the source.
# Experiments:
# Test in all cases: NCI-60 one-dose screen, 48 h (100 = growth as untreated, 0 = no growth, -100 = all killed)
# Details in all cases: 10 µM unless noted
# [1] = tested on: SK-MEL-2 melanoma
# [2] = tested on: EKVX NSCLC
# [3] = tested on: SN12C renal
# [4] = tested on: UO-31 renal
# [5] = tested on: TK-10 renal
# [6] = tested on: ACHN renal
# [7] = tested on: CAKI-1 renal
# [8] = tested on: A498 renal
# [9] = tested on: CCRF-CEM leukemia
# [10] = tested on: MOLT-4 leukemia
# [11] = tested on: SR leukemia
# [12] = tested on: RPMI-8226 leukemia
# [13] = tested on: OVCAR-8 ovarian
# [14] = tested on: OVCAR-5 ovarian
# [15] = tested on: OVCAR-4 ovarian
# [16] = tested on: IGROV1 ovarian
# [17] = tested on: OVCAR-3 ovarian
# [18] = tested on: HS 578T breast
# [19] = tested on: NCI/ADR-RES ovarian
# [20] = tested on: SK-OV-3 ovarian
SMILES,growth [1],growth [2] [%],growth [3],growth [4],growth [5] [%],growth [6],growth [7] [%],growth [8],growth [9],growth [10],growth [11],growth [12] [%],growth [13],growth [14],growth [15],growth [16],growth [17],growth [18] [%],growth [19] [%],growth [20] [%]
NC(CSSCC(N)C(=O)O)C(=O)O (stereo unspecified),-8.58% (active),21.9,-11.2% (active),13.9%,20.4,-37.8% (active),11.4,-7.36% (active),-10.1% (active),-9.51% (active),-20.7% (active),53.6,2.42% (active),-5.59% (active),35.4%,31.8%,4.66% (active),50.3,84.8,–
N#C/C(=C\NC(=S)N=Nc1c(O)[nH]c2ccccc12)c1nc2ccccc2s1,105%,99.3,110%,79.2%,140,89.6%,96.2,89%,93.4%,99.4%,77.3%,97,96%,105%,93.7%,85.4%,103%,94.6,103,92.8
Nc1cc2c(cc1Cl)C(=O)c1ccccc1C2=O,111%,42.5,34%,-15% (active),33.8,3.29% (active),41.5,103%,80.5%,85.8%,59.8%,51.1,21.7%,58.5%,9.39% (active),35.5%,62.3%,–,24.1,39.1
OCc1cccnc1,94%,107,99.2%,81.7%,102,102%,35.5,78.4%,92.1%,109%,95.1%,102,95.2%,99.6%,115%,–,114%,97.2,115,107
Cn1c(=O)c2[nH]c(CC(=O)O)nc2n(C)c1=O,105%,101,104%,93.5%,102,111%,102,98.4%,106%,103%,99.3%,108,102%,106%,118%,–,108%,107,102,106
CN(C)c1ccc(/C=C/C(=O)c2ccc(NC(N)=O)cc2)cc1,103%,89.3,93.3%,68.3%,97.7,103%,87.8,115%,92.8%,91.7%,61.2%,63.8,94.1%,99.8%,94%,99.7%,109%,–,102,105
O=C(O)c1ccccc1Cc1ccc2c(c1)CCCC2,113%,119,102%,73.1%,103,104%,98.5,107%,106%,97.9%,106%,108,105%,104%,111%,99.5%,111%,–,115,111
CC1=CC(=Nc2ccc(N(C)C)cc2)C=C(C)C1=O,110%,93,97.3%,62.3%,133,77.3%,91.2,76.8%,76.1%,87.6%,88.1%,39.7,88.9%,108%,45.2%,96.1%,60%,90.8,83.2,97.1
c1cc(CNCCNCc2ccncc2)ccn1,104%,99.6,98.5%,83.7%,105,109%,91.3,116%,89.5%,84.1%,130%,97.1,97%,115%,–,113%,118%,113,108,104
COC1(OC)C2(Cl)C(Cl)=C(Cl)C1(Cl)C1COCC12 (stereo unspecified),89.7%,104,99.2%,91.6%,94.7,108%,93.9,87.6%,103%,102%,89.9%,106,93.9%,–,97.7%,113%,110%,87.4,110,96
CCOc1ccncc1[N+](=O)[O-],104%,104,110%,99.9%,104,115%,103,121%,109%,102%,102%,112,97.5%,–,116%,118%,106%,112,106,110
Clc1ncnc2nc[nH]c12,118%,101,93.4%,77.2%,107,96.2%,108,101%,103%,100%,102%,88.8,102%,101%,103%,–,98.1%,98,103,–
Cc1cc2nc(C)c(C)nc2cc1C,113%,98.4,115%,78.2%,118,90.7%,81.8,114%,102%,106%,96.8%,89.5,94.2%,95.3%,–,97%,105%,108,101,99.5
COc1ccc(NNS(=O)(=O)O)cc1,103%,104,89.9%,90.4%,103,97.4%,98.5,69.5%,99.2%,105%,93.2%,–,98.4%,93.3%,111%,–,114%,92.2,92.4,102
NNc1ncnc2nc[nH]c12,-7.36% (active),69.7,74.6%,30.9%,67.1,41.1%,42.3,55.1%,37.8%,56.2%,32.5%,13.4,16.4%,63.7%,44.6%,–,79%,84.8,42.7,–
CCCCCCCCCCCCCCCCOc1ccccc1NC(=O)CC(C)=O,92.1%,89.7,63.9%,25.8%,114,98.6%,92.5,93.5%,57.1%,84.8%,107%,64,113%,102%,–,88.4%,118%,118,100,111
CC1CC(C)S(=O)(=O)C1 (stereo unspecified),112%,108,108%,101%,103,103%,106,122%,101%,91.3%,97.9%,109,92%,108%,–,118%,111%,125,111,120
COc1cccc(N=CNc2cccc(OC)c2)c1,86.3%,99.4,101%,91.1%,113,86.2%,87.7,93.2%,94.7%,90.9%,93.6%,92,104%,103%,–,96.7%,102%,105,91.4,103

SMILES,growth [1],growth [2] [%],growth [3],growth [4],growth [5] [%],growth [6],growth [7] [%],growth [8],growth [9],growth [10],growth [11],growth [12] [%],growth [13],growth [14],growth [15],growth [16],growth [17],growth [18] [%],growth [19] [%],growth [20] [%]
O=C(c1ccccc1)c1ccc(-c2ccc(O)cc2)cc1,59.1%,64.5,83.2%,45.2%,68.7,50.4%,103,65.1%,60.7%,120%,177%,–,82.8%,108%,45.6%,25.9%,85.8%,104,44.5,93.4
O=C(OCc1ccccc1)n1nnc2ccccc21,108%,98.2,97%,94.9%,107,108%,93.1,124%,111%,116%,107%,109,105%,–,92.3%,110%,106%,107,111,112
COC1OC(CO)C(OC)C(O)C1O (stereo unspecified),111%,103,104%,92.5%,110,104%,105,92.7%,102%,98.6%,93.8%,101,105%,–,98.5%,102%,112%,112,93.5,105
Cc1ccc(C)c(CN(C)C)c1O,143%,98.1,115%,90.1%,105,114%,114,94.2%,135%,124%,118%,121,98.2%,102%,–,110%,113%,105,99.3,107
NCC(O)C(O)C(O)C(O)CO (stereo unspecified),96.4%,102,96.2%,93.2%,88.5,105%,88.6,98.6%,89.8%,101%,96.6%,–,100%,107%,103%,101%,101%,97.1,102,86.1
Cc1ccc(O)c(N)c1,112%,136,107%,87.9%,127,97%,215,127%,78.7%,123%,113%,55.7,104%,115%,111%,–,118%,106,107,–
CCOC(=N)CC(=O)Nc1cccc(C)c1Cl,118%,109,98.6%,70.5%,113,105%,93.7,120%,109%,108%,105%,107,99.4%,–,106%,104%,104%,105,97.7,97.7
COC1C(=O)CCC2(CO2)C1(O)C1(C)OC1CCC(C)C (stereo unspecified),78.7%,76.2,74.9%,48.7%,119,72.1%,71.4,113%,70.4%,94%,32.2%,77.4,–,87.2%,89.7%,-5.17% (active),95.1%,90.5,86.8,101
Cc1cc(Cc2ccccc2)c(O)c(Cc2ccccc2)c1,111%,112,79.7%,64.6%,98.8,92.9%,80.5,98.6%,98.2%,64.6%,91.3%,103,91.1%,88.2%,–,90.2%,101%,106,82.6,102
CCCCCCCCCCCCCC/C=C\C(CC(=O)O)C(=O)O (stereo unspecified),110%,140,100%,95.9%,111,110%,129,95.2%,4.62% (active),115%,–,113,103%,105%,112%,117%,114%,127,107,105
S=CN1CCCCC1,124%,96.7,103%,89.1%,110,107%,97.2,105%,110%,109%,99.5%,110,97.5%,–,102%,–,102%,112,106,115
CC(C)N1CC(=O)N2CSCC2C1=O (stereo unspecified),115%,105,107%,96.5%,109,109%,100,123%,107%,111%,114%,109,106%,–,123%,111%,104%,98.7,109,116
Cc1cc(C(=O)NN)c(C#N)c(=O)[nH]1,100%,109,88.4%,88.3%,115,105%,96.8,95.7%,95.9%,111%,116%,91.2,100%,106%,107%,–,112%,121,99.1,–
CSCC[C@@H]1C(=O)N(C)[C@H](C(C)(C)C)N1C(=O)c1ccccc1,106%,102,104%,90.4%,106,110%,100,126%,111%,116%,124%,117,100%,–,105%,100%,103%,111,104,113
CCCOCc1cn[nH]n1,104%,103,105%,91.6%,102,110%,104,100%,109%,106%,99.2%,111,102%,–,110%,113%,108%,114,106,109
Cc1cc2c(C(C)C)c(O)c(O)c(C=Nc3ccccc3[N+](=O)[O-])c2c(O)c1-c1c(C)cc2c(C(C)C)c(O)c(O)c(C=Nc3ccccc3[N+](=O)[O-])c2c1O,96.6%,60.7,84.9%,84%,84.2,83.3%,88,101%,35%,26.2%,–,61.5,76.2%,102%,74.4%,80.6%,79.1%,81,94.8,97.5
NNC(=O)CCCCl,105%,98.6,102%,90.5%,111,114%,107,117%,112%,120%,114%,114,104%,–,106%,106%,104%,112,106,123
